About 3,300 (8.5%) of roughly 39,000 compounds were called active. Shown is part of a subset that was picked to be rich in actives.

Our source for the cytotoxicity call values is the antibiotic and cytotoxicity screens of Wong et al. (2023).

In this assay the test system is HepG2. As to the kind of experiment: cytotoxicity call (relative viability < 0.9). The settings on record: 10 µM.
Take `C[C@H]1CN([C@@H](C)CO)C(=O)c2cc(NC(=O)Nc3ccccc3)ccc2O[C@@H]1CN(C)Cc1ccc(Cl)c(Cl)c1`: the cytotoxicity call was “inactive”. The entry for `O=C(C[C@H]1C[C@@H]2c3cc(NC(=O)NC4CCCC4)ccc3O[C@@H]2[C@@H](CO)O1)NCCN1CCCCC1` is “inactive”. Under `C[C@H]1CN([C@@H](C)CO)C(=O)Cc2cc(NC(=O)CCC(F)(F)F)ccc2O[C@@H]1CN(C)C(=O)Nc1cccc2ccccc12` stands “inactive”; under `C[C@H]1CN([C@@H](C)CO)C(=O)c2cc(NC(=O)Nc3cccc4ccccc34)ccc2O[C@@H]1CN(C)CC1CCCCC1`, “inactive”; under `C[C@H](CO)N1C[C@H](C)[C@@H](CN(C)C(=O)Nc2ccc3c(c2)OCO3)Oc2ccc(NC(=O)Cn3cnnn3)cc2C1=O`, “inactive”. Under `Cc1noc(C)c1S(=O)(=O)N(C)C[C@H]1Oc2ccc(NC(=O)Cc3cn(C)c4ccccc34)cc2CC(=O)N([C@H](C)CO)C[C@@H]1C` stands “inactive”; under `Cc1ccc(S(=O)(=O)NCC[C@@H]2CC[C@@H](NS(=O)(=O)c3ccccc3Cl)[C@@H](CO)O2)cc1`, “inactive”.

Turning to `O=C(/C=C/c1ccc(O)c(O)c1)O[C@@H]1C[C@](O)(C(=O)O)C[C@@H](O)[C@H]1O`, the cytotoxicity call is “inactive”. Under `C[C@@H]1CN([C@H](C)CO)C(=O)c2cc(NS(=O)(=O)c3ccc(F)cc3)ccc2O[C@@H](C)CCCCO[C@@H]1CN(C)S(=O)(=O)c1ccc(Cl)cc1` stands “inactive”; under `COc1ccc(CN(C)C[C@@H]2Oc3ccc(NC(=O)Cn4cnnn4)cc3CC(=O)N([C@H](C)CO)C[C@@H]2C)cc1`, “inactive”.

For the compound `C[C@H]1CN([C@@H](C)CO)C(=O)Cc2cc(NC(=O)Nc3ccc(C(F)(F)F)cc3)ccc2O[C@@H]1CN(C)C(=O)Nc1ccc(C(F)(F)F)cc1`, the cytotoxicity call is “inactive”. As to `C[C@@H]1CCCCO[C@H](CN(C)S(=O)(=O)c2cn(C)cn2)[C@@H](C)CN([C@@H](C)CO)C(=O)c2cc(NS(=O)(=O)c3cn(C)cn3)ccc2O1`, the cytotoxicity call was “inactive”. The entry for `O=C(O)c1ccc(N[C@@H]2O[C@H](CO)[C@@H](O)[C@@H]2O)cc1` is “inactive”; for `C[C@@H]1CN([C@@H](C)CO)S(=O)(=O)c2ccc(C#Cc3cccnc3)cc2O[C@@H]1CN(C)C(=O)Nc1ccc2c(c1)OCO2` it is “inactive”; for `C[C@@H]1CCCCO[C@@H](CN(C)S(=O)(=O)c2ccccc2)[C@@H](C)CN([C@@H](C)CO)C(=O)c2cc(NC(=O)Nc3ccc(F)cc3)ccc2O1` it is “inactive”. The entry for `C[C@H]1CN([C@@H](C)CO)S(=O)(=O)c2ccc(C#CCC3CCCC3)cc2O[C@H]1CN(C)C(=O)CN(C)C` is “active”; for `Cc1ccc(S(=O)(=O)Nc2ccc3c(c2)C(=O)N([C@H](C)CO)C[C@@H](C)[C@H](CN(C)Cc2ccc(C(F)(F)F)cc2)OCCCC[C@H](C)O3)cc1` it is “active”; for `COCC(=O)N1C[C@@H](C)[C@H](OC)CN(C)C(=O)c2ccc(NC(=O)Nc3ccccc3)cc2OC[C@H]1C` it is “inactive”. The entry for `Cc1noc(C)c1NC(=O)Nc1cccc2c1O[C@H](CN(C)C(=O)Nc1cccc3ccccc13)[C@H](C)CN([C@H](C)CO)C2=O` is “inactive”. For the compound `C[C@H](CO)N1C[C@H](C)[C@H](CN(C)S(=O)(=O)c2cn(C)cn2)OCCCC[C@H](C)Oc2ccc(NS(=O)(=O)c3ccccc3)cc2C1=O`, the cytotoxicity call is “inactive”. The entry for `Cc1ccc(S(=O)(=O)N(C)C[C@H]2Oc3cc(C#Cc4ccncc4)ccc3S(=O)(=O)N([C@H](C)CO)C[C@H]2C)cc1` is “active”; for `C[C@@H]1CCCCO[C@H](CN(C)S(=O)(=O)c2ccc(Cl)cc2)[C@H](C)CN([C@H](C)CO)C(=O)c2cc(NC(=O)NC3CCCCC3)ccc2O1` it is “active”. The entry for `CC(C)N1C[C@H](C)[C@@H](CN(C)Cc2ccc(Oc3ccccc3)cc2)Oc2c(NC(=O)c3ccccn3)cccc2C1=O` is “inactive”; for `CC(C)N1CC=C[C@@]23O[C@@H]4C=CCOC(=O)[C@@H]4[C@H]2C(=O)N([C@@H](C)CO)[C@@H]3C1=O` it is “inactive”. The entry for `C[C@@H]1CN([C@@H](C)CO)C(=O)c2cccc(NS(=O)(=O)c3ccccc3)c2O[C@H]1CN(C)S(=O)(=O)c1cccs1` is “inactive”; for `C[C@H](CO)N1C[C@H](C)[C@@H](CN(C)C(=O)Nc2cccc3ccccc23)OCc2cn(nn2)CCCC1=O` it is “inactive”; for `C[C@@H]1CN([C@@H](C)CO)C(=O)c2cccc(NC(=O)NC3CCCCC3)c2O[C@@H]1CN(C)C(=O)Nc1ccc(C(F)(F)F)cc1` it is “inactive”. For `COc1ccc(S(=O)(=O)Nc2ccc3c(c2)C(=O)N([C@@H](C)CO)C[C@H](C)[C@@H](CN(C)Cc2ccccc2)OCCCC[C@H](C)O3)cc1`, the cytotoxicity call is “inactive”. Under `C[C@@H]1CCCCO[C@H](CN(C)Cc2ccc(C(F)(F)F)cc2)[C@@H](C)CN([C@@H](C)CO)C(=O)c2cc(NS(=O)(=O)c3ccccc3)ccc2O1` stands “inactive”; under `O=C(O)CCc1n[nH]c(=S)[nH]c1=O`, “inactive”. On to `C[C@H]1CCCCO[C@@H](CN(C)C(=O)Nc2ccc(C(F)(F)F)cc2)[C@@H](C)CN([C@@H](C)CO)C(=O)c2cc(NS(=O)(=O)c3ccc(Cl)cc3)ccc2O1`, for which the cytotoxicity call is “inactive”. The entry for `C[C@H]1CN([C@@H](C)CO)C(=O)Cc2cc(NS(=O)(=O)c3cccs3)ccc2O[C@H]1CN(C)Cc1ccc(-c2ccccc2)cc1` is “inactive”.

As for `COc1cccc(S(=O)(=O)Nc2ccc3c(c2)[C@@H]2C[C@H](CC(=O)NCCc4ccccc4)O[C@@H](CO)[C@@H]2O3)c1`, the cytotoxicity call is “inactive”. The entry for `C[C@@H]1CN([C@H](C)CO)C(=O)c2cc(NC(=O)CCCN(C)C)ccc2O[C@@H](C)CCCCO[C@H]1CN(C)Cc1ccc(C(F)(F)F)cc1` is “inactive”; for `Cc1noc(C)c1S(=O)(=O)N(C)C[C@@H]1Oc2ccc(NC(=O)CCCN(C)C)cc2CC(=O)N([C@@H](C)CO)C[C@H]1C` it is “inactive”. Under `COCC(=O)Nc1ccc2c(c1)[C@@H]1C[C@@H](CC(=O)N3CCOCC3)O[C@H](CO)[C@@H]1O2` stands “inactive”; under `C[C@@H]1CCCCO[C@@H](CN(C)C(=O)CCC(F)(F)F)[C@@H](C)CN([C@H](C)CO)C(=O)c2cc(NS(=O)(=O)c3cccs3)ccc2O1`, “inactive”. Under `C=CCCCCCCCCC(=O)Nc1ccccc1C` stands “inactive”; under `C[C@@H]1CN([C@H](C)CO)C(=O)c2cc(NS(=O)(=O)c3cn(C)cn3)ccc2O[C@@H](C)CCCCO[C@@H]1CN(C)S(=O)(=O)c1ccc(F)cc1`, “inactive”. `C[C@@H]1CN([C@@H](C)CO)S(=O)(=O)c2ccc(C#CC(C)(C)O)cc2O[C@@H]1CN(C)C(=O)C1CCCCC1`: the cytotoxicity call is “inactive”. The entry for `OC[C@@H]1CCCO1` is “inactive”; for `COCCOC(=O)N1C(=O)[C@@]2(c3cc(C#CC4(O)CCCCCC4)ccc31)[C@H](c1ccc(OCCO)cc1)N1[C@H](c3ccccc3)[C@H](c3ccccc3)OC(=O)[C@H]1[C@@H]2C(N)=O` it is “inactive”.

Take `COC(=O)C(CC#Cc1ccc2c(c1)[C@]1(C(=O)N2)[C@H](c2ccc(O)cc2)N2[C@H](c3ccccc3)[C@H](c3ccccc3)OC(=O)[C@H]2[C@@H]1C(=O)NC[C@H](O)c1ccccc1)C(=O)OC`: the cytotoxicity call is “inactive”. Under `CO[C@@H]1CN(C)C(=O)c2cc(NC(=O)c3cnccn3)ccc2OC[C@@H](C)N(CCC(F)(F)F)C[C@H]1C` stands “inactive”; under `CC=CCC(C)C(O)C1C(=O)NC(CC)C(=O)N(C)CC(=O)N(C)C(CC(C)C)C(=O)NC(C(C)C)C(=O)N(C)C(CC(C)C)C(=O)NC(C)C(=O)NC(C)C(=O)N(C)C(CC(C)C)C(=O)N(C)C(CC(C)C)C(=O)N(C)C(C(C)C)C(=O)N1C` (stereo not drawn), “active”; under `COC(=O)CCCCCCC(=O)N/N=C/[C@H](O)[C@@H](O)[C@@H](O)[C@H](O)C(=O)O`, “inactive”. The entry for `CC(C)(C)OC(=O)C[C@@H]1CC=CC[C@H](CC(=O)NCCO)C(=O)NCCOC1=O` is “inactive”; for `C[C@H]1CCCCO[C@@H](CN(C)C(=O)Nc2ccc3c(c2)OCO3)[C@@H](C)CN([C@@H](C)CO)C(=O)c2cc(NC(=O)Nc3ccccc3)ccc2O1` it is “inactive”. The entry for `C[C@@H]1CN([C@@H](C)CO)C(=O)c2cc(NC(=O)Nc3ccc(C(F)(F)F)cc3)ccc2O[C@@H]1CN(C)C(=O)Nc1ccc(F)cc1` is “active”; for `C[C@H](CO)N1C[C@H](C)[C@H](CN(C)Cc2ccc3c(c2)OCCN3C)OCc2ccccc2-c2c(n(C)c3ccccc23)C1=O` it is “inactive”.

Regarding `CC(C)NC(=O)Nc1ccc2c(c1)C(=O)N([C@H](C)CO)C[C@@H](C)[C@@H](CN(C)Cc1ccc(C(F)(F)F)cc1)OCCCC[C@@H](C)O2`, the cytotoxicity call is “inactive”. Under `C[C@@H]1CCCCO[C@@H](CN(C)Cc2ccc(Cl)c(Cl)c2)[C@H](C)CN([C@H](C)CO)C(=O)c2cc(NS(=O)(=O)c3ccccc3)ccc2O1` stands “active”. For the compound `C[C@H](CO)N1C[C@H](C)[C@@H](CN(C)S(=O)(=O)c2cn(C)cn2)Oc2ccc(NS(=O)(=O)c3cn(C)cn3)cc2C1=O`, the cytotoxicity call was “inactive”. On to `Cc1noc(C)c1S(=O)(=O)N(C)C[C@H]1Oc2ccc(NS(=O)(=O)c3cn(C)cn3)cc2CC(=O)N([C@@H](C)CO)C[C@H]1C`, for which the cytotoxicity call was “inactive”.

With `C[C@@H]1CN([C@H](C)CO)C(=O)c2cc(NS(=O)(=O)c3ccc(Cl)cc3)ccc2O[C@@H]1CN(C)Cc1ccc(C(F)(F)F)cc1`, the cytotoxicity call is “active”. The entry for `CCCCNc1ccc(C(=O)OCCN(C)C)cc1.Cl` is “active”; for `C[C@H](CO)N1C[C@H](C)[C@H](CN(C)Cc2ccc(Cl)c(Cl)c2)OCCCC[C@H](C)Oc2ccc(NC(=O)Nc3ccc(C(F)(F)F)cc3)cc2C1=O` it is “active”. Under `CC(C)NC(=O)N(C)C[C@@H]1Oc2ncc(-c3ccc(C(=O)N(C)C)cc3)cc2C(=O)N([C@H](C)CO)C[C@H]1C` stands “inactive”; under `Cc1ccc(S(=O)(=O)Nc2ccc3c(c2)C(=O)N([C@@H](C)CO)C[C@@H](C)[C@@H](CN(C)C(=O)Nc2ccc4c(c2)OCO4)OCCCC[C@H](C)O3)cc1`, “inactive”. The entry for `Cc1cc(C(=O)Nc2cccc3c2O[C@H](CN(C)Cc2ccccc2)[C@@H](C)CN([C@@H](C)CO)C3=O)n(C)n1` is “inactive”; for `COc1ccc(S(=O)(=O)Nc2ccc3c(c2)C(=O)N([C@H](C)CO)C[C@@H](C)[C@@H](CN(C)S(=O)(=O)c2cccs2)O3)cc1` it is “inactive”; for `Nc1ccn([C@@H]2CS[C@H](CO)O2)c(=O)n1` it is “inactive”. `CC(C)(CO)Nc1ncnc(N)c1[N+](=O)[O-]`: the cytotoxicity call was “inactive”.
